About 2,100 (0.66%) of roughly 320,000 compounds were called active. About 53% were inconclusive and are not listed. Calls come from the whole dose curve; as a rule, active = well fitted inhibition curve with a large enough effect in the signal ratio, with a control signal flat (not every such curve was filed as active); inconclusive = small, poorly fitted or top-dose-only effect, or effect the other way, or a change in a side signal; inactive = flat fitted curve, though single readings scatter; the % refers to the signal ratio. This excerpt belongs to a sample that is enriched for actives.
Potency is the fitted concentration of half-maximal effect.

This test in a line: qHTS Assay for Lipid Storage Modulators in Drosophila S3 Cells.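 For cell number change: cells counted by Cell Tracker Red CMTPX staining in the red channel.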 For lipid storage change, negative = inhibition: % is set by controls: 0 for no effect and ±100 for the full control effect. As to conditions: BODIPY lipid droplet fluorescence, 18-24 h, cells fed with added oleic acid; cell number change: measured here: cell count max response; series mostly up to 46.1 µM; lipid storage change, negative = inhibition: at the top concentration. The method, boiled down:
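Laser-scanning cytometry quantifies lipid droplet accumulation (500–530 nm total intensity; droplet/cell object ratio) in oleic acid-fed (400 uM added) Drosophila S3 cells treated with a concentration series. 20 uM Triacsin C defined 100% inhibition.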
For `CC(Sc1nc(N2CCOCC2)nc(N2CCOCC2)n1)C(=O)Nc1ccccc1` (stereo not given), the “lipid storage change, negative = inhibition” value is 0.66% (inactive) and the cell number change came to -7.21%. With `COc1cccc(CNC(=O)CCCCCn2c(=S)[nH]c3ccc(N4CCOCC4)cc3c2=O)c1`, the “lipid storage change, negative = inhibition” value is -0.41% (inactive) and the cell number change is 4.01%.

Regarding `CCOC(=O)CSc1nc2cc(S(=O)(=O)Nc3ccccc3OC)ccc2o1`, the Potency was 29.1 µM (active) and the cell number change amounted to -16.6%. Take `O=C(Oc1ccc(/C=N/O)cc1)c1ccccc1Cl`: the “lipid storage change, negative = inhibition” value is 14.4% (inactive) and the cell number change is -11.5%. In the same order, the values of `CC1CCN(c2ccccc2NC(=O)c2ccc([N+](=O)[O-])o2)CC1` are 20.1% (inactive) and 8.97%. For `CCOC(=O)C1=C(C)N=C2SCCC(=O)N2C1c1cccs1` (stereo not given), in that order: 9.97% (inactive) and -2.29%. `Cc1ccc(-c2csc3ncnc(SCC(=O)c4ccc5c(c4)OCCO5)c23)cc1`: the Potency is 5.17 µM (active) and the cell number change was -23.9%. On to `CCCN1CCC(NC(=S)Nc2ccc(S(N)(=O)=O)cc2)CC1`, for which the “lipid storage change, negative = inhibition” value is -2.97% (inactive) and the cell number change is -2.79%. For `COc1ccc(N2C(=S)NC3CS(=O)(=O)CC32)cc1` (stereo not given), in that order: 4.54% (inactive) and 0.125%. In the same order, the values of `COc1ccc(C2CC(C(F)(F)F)n3nc(C(=O)O)cc3N2)cc1OC` (stereo not given) are -2.01% (inactive) and 20.6%.

In the case of `Cc1ccc(C2NC(c3ccc(C)cc3)C([N+](=O)[O-])C(C)(C)C2[N+](=O)[O-])cc1` (stereo not given), the “lipid storage change, negative = inhibition” value was 8.05% (inactive) and the cell number change was -8.86%. In the same order, the values of `O=C(CS(=O)(=O)c1ccccc1)Nc1nnc(-c2cccs2)o1` are -5.63% (inactive) and 3.1%. For the compound `C/C=C/C(=O)N1CC2(CC(c3cccc(NC(=O)CCCCC)c3)=NO2)C[C@H]1C(N)=O` (stereo not given in full), the “lipid storage change, negative = inhibition” value was 5.76% (inactive) and the cell number change is 7.84%. In the same order, the values of `CC(=O)c1cccc(OCC(=O)Nc2cc(S(=O)(=O)N3CCOCC3)ccc2N2CCCC2)c1` are -3.85% (inactive) and -28.5%.

Turning to `C=CCC(NCc1ccco1)c1ccc(OC)c(OC)c1` (stereo not given), the Potency was 23.1 µM (active). Regarding `Cc1cc(C)c(Nc2ncnc(N)n2)c(C)c1`, the “lipid storage change, negative = inhibition” value is 6.89% (inactive) and the cell number change was found to be -1.29%.

In the case of `NC(=O)CCCc1nc(-c2ccccc2Cl)no1`, the “lipid storage change, negative = inhibition” value is -1.99% (inactive) and the cell number change stood at -20.4%.

With `CN(C)c1cccc(C(=O)Nc2nc3ccccc3[nH]2)c1`, the Potency was 14.6 µM (active) and the cell number change was -3.6%.

For `CCOc1ccccc1C(=O)N/N=C/c1coc2ccc(C)cc2c1=O`, the Potency is 10.3 µM (active) and the cell number change is -20.2%. In the case of `CCCN(C(=O)COC(=O)CCOc1ccccc1)c1c(N)n(Cc2ccccc2)c(=O)[nH]c1=O`, the Potency is 14.6 µM (active) and the cell number change is -10.8%.

`CN(C)c1ccc(/C=N/NC(=O)c2nnn(-c3nonc3N)c2CN(C)c2ccccc2)cc1`: the compound was classed as inactive and the cell number change turned out to be 24.5%. As to `O=C(CN1CCN(CC(=O)Nc2ccccn2)CC1)Nc1ccccn1`, the Potency was 29.1 µM (active) and the cell number change is 1.87%. Consider `CC12CCC(=O)N1C(C(=O)OCC(=O)Nc1cccc(S(=O)(=O)N3CCCCCC3)c1)CS2` (stereo not given), for which the “lipid storage change, negative = inhibition” value was 8.73% (inactive). Regarding `CCCCC(CC)CNC(=O)C(Cc1ccccc1)NS(=O)(=O)c1ccc2c(c1)CCC(=O)N2` (stereo not given), the “lipid storage change, negative = inhibition” value was 0.0744% (inactive) and the cell number change came out at 9.41%. As to `CCN(CC)C(=O)C(Oc1ccc(S(=O)(=O)N2CCCC2)cc1[N+](=O)[O-])c1ccccc1` (stereo not given), the “lipid storage change, negative = inhibition” value is -2.31% (inactive) and the cell number change was 3.42%. For `Cn1c(NC(=O)/C=C\c2ccccc2)cc(=O)n(C)c1=O`, the “lipid storage change, negative = inhibition” value is 2.84% (inactive) and the cell number change was determined as -2.62%. Regarding `O=C(OCC#CCSc1nnc(-c2ccccc2)o1)c1cccs1`, the call was inactive and the cell number change is -0.992%. As for `O=C(Nc1nc(-c2ccc(Cl)cc2)cs1)C1=COCCO1`, the Potency is 9.2 µM (active) and the cell number change is -17.4%. As for `O=C1CC(c2ccc3c(c2)OCCO3)Oc2ccccc21` (stereo not given), the “lipid storage change, negative = inhibition” value was 9.86% (inactive) and the cell number change was 8.06%. In the same order, the values of `CC1(c2ccccc2)CC(c2ccccc2)=Nc2ccccc2N1` (stereo not given) are 2.96% (inactive) and 1.92%. For `O=C(Nc1nc(-c2ccccn2)cs1)c1ccco1`, in that order: -15% (inactive) and -10.5%. `O=C(CCN1CCCC1)Nc1cccc(Br)c1`: the “lipid storage change, negative = inhibition” value was 8.6% (inactive) and the cell number change is -0.144%. On to `Cn1cc(-c2ccc(Cl)cc2)cc(C#N)c1=O`, for which the “lipid storage change, negative = inhibition” value is 4.19% (inactive). Consider `O=C(c1ccc(F)c(F)c1)N1CCCc2ccccc21`, for which the result was inactive and the cell number change was 4.4%. With `O=C(c1c[nH]c(C(=O)C(Cl)(Cl)Cl)c1)c1ccccc1Cl`, the Potency was 25.9 µM (active) and the cell number change was -14.7%. Consider `CN1C(=O)c2cccc(NC(=O)CCc3ccccc3)c2C1=O`, for which the compound was called inactive and the cell number change was found to be -9.83%. `COc1ccc(C(=O)N(CCc2ccccc2)Cc2cccs2)c(OC)c1`: the Potency is 13 µM (active) and the cell number change was -11.1%. In the same order, the values of `COc1ccc(Cl)cc1NC(=O)CCNC(=O)OCc1ccccc1` are 7.31 µM (active) and -13.6%. Consider `Cc1ccc(C)c(NC(=O)CN(C)C(=O)c2sccc2C)c1`, for which the Potency was 4.61 µM (active). With `O=C(O)c1ccccc1C(=O)NCCCn1ccnc1`, the “lipid storage change, negative = inhibition” value is 6.83% (inactive) and the cell number change was 7.04%. Regarding `Cc1cc(C(=O)NN=C2C3CC4CC(C3)CC2C4)c2ccccc2n1`, the “lipid storage change, negative = inhibition” value was -6.2% (inactive) and the cell number change is -7.65%. In the case of `COc1cc(NC(=O)c2ccccc2)ccc1NC(=O)c1cc2ccccc2o1`, the “lipid storage change, negative = inhibition” value was -2.66% (inactive) and the cell number change was -16.3%. In the same order, the values of `Cc1ccc(SCc2cc(=O)n3ccsc3n2)c(C)c1` are 5.57% (inactive) and -12.5%. For `COCc1ccc(C(=O)N(C)C2CCCN(Cc3ccccc3F)C2)o1` (stereo not given), in that order: -23% (inactive) and -1.36%. Take `Cn1nccc1NC(=O)COCC(=O)O`: the outcome was inactive and the cell number change stood at 11.4%. `Cc1ccc(Cl)cc1NC(=O)CNC(=O)N1CC(=O)Nc2ccccc21`: the “lipid storage change, negative = inhibition” value is 3.66% (inactive) and the cell number change is -12.7%. Turning to `CCOC(=O)N1CCN(C(=O)c2oc3ccc(S(=O)(=O)N4CCCCC4)cc3c2C)CC1`, the “lipid storage change, negative = inhibition” value was 14% (inactive). For the compound `C=CCn1c(SCC(=O)O)nnc1-c1ccc(C(C)(C)C)cc1`, the “lipid storage change, negative = inhibition” value was -0.438% (inactive) and the cell number change turned out to be 5.05%.

`CCC(C(=O)N(C(C)C)C(C)C)c1ccccc1` (stereo not given): the “lipid storage change, negative = inhibition” value was 16.1% (inactive) and the cell number change was 4.75%. As to `COc1ccc(-c2cc(=O)c(C(=O)c3ccc(C)cc3)n[nH]2)cc1`, the call was inactive and the cell number change is 14%.

(Values after PubChem BioAssay AID2685 (National Center for Advancing Translational Sciences (NCATS), 2010).)
